In all, about 68,000 sequences were measured (“fluorescence intensity (a.u.)”: median about 9,100, highest 2% from about 16,000 on). The full list was thinned out, with the highest values kept by preference.

Sequence of OsWRKY34 (Q0JBA9 entry or part of it): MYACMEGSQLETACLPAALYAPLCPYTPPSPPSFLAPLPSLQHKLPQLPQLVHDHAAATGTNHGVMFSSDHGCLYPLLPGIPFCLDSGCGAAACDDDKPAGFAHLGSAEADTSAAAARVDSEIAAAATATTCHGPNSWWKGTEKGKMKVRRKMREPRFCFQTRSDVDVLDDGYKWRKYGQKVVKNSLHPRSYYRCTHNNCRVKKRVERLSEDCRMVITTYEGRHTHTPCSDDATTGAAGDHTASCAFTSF

In this experiment the target is OsWRKY34 (Oryza sativa, UniProt Q0JBA9 1-250). The experiment can be described thus: protein-binding microarray (RPBM); PBS, 2% BSA, 51.3 ng/ul salmon testes DNA, 50 uM zinc acetate, 200 nM TF, 25 C, 1 h; high values mean tight binding. The note with it: protein: recombinant; tags: N-terminal polyhistidine and DsRed monomer fusion (pET32a); label: CyDye5-dUTP incorporated in the synthesized complementary strand; 3' TTTTT single-stranded linker to array surface; dsDNA, one strand shown. The procedure, abridged:
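Transcription factors were each fused at the N-terminus to a polyhistidine tag plus DsRed and expressed in E. coli BL21-CodonPlus before Ni–NTA purification. Binding to a double-stranded custom Agilent array was carried out with 200 nM protein at 25 °C for 1 h in PBS, 2% BSA, salmon testes DNA and 50 µM zinc acetate. The binding signal is per-feature fluorescence intensity, in arbitrary units, on an Axon 4000B scanner.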
“CAATCTCTCTCTCTCTCTCTCTCGCTGCTGCTGCTCCTTCCGGAGTCACCTAGTGCAG”: the binding signal was 9770 fluorescence intensity (a.u.). The figure for “CATTTAAATCGCCATCACTCCGCGCGCTCTCCCATCCATCCGGAGTCACCTAGTGCAG” is 8870 fluorescence intensity (a.u.); for “GGGGAGGGAGCCGGGCGGGATTCAGCCATGAGGAGGAGGGCGGAGTCACCTAGTGCAG” it is 9050 fluorescence intensity (a.u.).

For the sequence “AGGCTATCGTATGACTTTCTTCTGCTTTCATTTGTGTTCACGGAGTCACCTAGTGCAG”, the binding signal is 15300 fluorescence intensity (a.u.).

For “ACTCTTATTGTCTTCACGTTGTCTTATCAGCCACGATCAACGGAGTCACCTAGTGCAG”, the binding signal is 17900 fluorescence intensity (a.u.).

Take “CACCCTTCTTCTCACCCATTGACGGATGCCCTGGAGGTTTCGGAGTCACCTAGTGCAG”: the binding signal is 10400 fluorescence intensity (a.u.). The figure for “CCCACTAACTTATGGCTTTTCCCATCCGTGCTATATCCCTCGGAGTCACCTAGTGCAG” is 9270 fluorescence intensity (a.u.); for “TATCTCTCTCCCGCTGACAACCCGGTCACACCGAACCAACCGGAGTCACCTAGTGCAG” it is 8990 fluorescence intensity (a.u.).

Turning to “CCGTTTCCTTTGCTGGTTGTGTTTTGTGCTTGCATTCATGCGGAGTCACCTAGTGCAG”, the binding signal is 12400 fluorescence intensity (a.u.). To “TACCGCCTGAAATCCAACATTATTATGCACTGTAATTTACCGGAGTCACCTAGTGCAG” belongs 8170 fluorescence intensity (a.u.). As for “ACTAGTTGAAGGAGTTGGGGCTATAAATGGGTGGTGCTATCGGAGTCACCTAGTGCAG”, the binding signal is 10900 fluorescence intensity (a.u.).

“CGTGTTGGGGTTCTCTTCCTGCTGCTTTGGCCACCTGGGACGGAGTCACCTAGTGCAG”: the binding signal is 12500 fluorescence intensity (a.u.).

Turning to “GTTTCCTGGTGGTCCAATATAATACCTAGATAAGGTGTATCGGAGTCACCTAGTGCAG”, the binding signal was 8510 fluorescence intensity (a.u.).

As for “TTCATAGCCGCCGCATCTCCTTCTCTTCGACTTTTCTCCTCGGAGTCACCTAGTGCAG”, the binding signal was 9080 fluorescence intensity (a.u.).

For “CTCCGTCGCTGACTGCAACCTCCACCCACACGGCACCCATCGGAGTCACCTAGTGCAG”, the binding signal was 8090 fluorescence intensity (a.u.). Consider “GGCGTGGGGAGGCGGAGGGAGGGAGGGGAGCGGCTGCGCACGGAGTCACCTAGTGCAG”, for which the binding signal is 17700 fluorescence intensity (a.u.). The figure for “GTTCATCAATCTACTGTACTGGCCTCCTTCTCAGCTCTCACGGAGTCACCTAGTGCAG” is 9300 fluorescence intensity (a.u.); for “TTTGTTTGGTAAAATTTTTGGTGGGGATTGGAGTTGGAAACGGAGTCACCTAGTGCAG” it is 9440 fluorescence intensity (a.u.). For the sequence “ATTGGATCGGATCAGATCCCTTTTGCGCACCACTCGCCTTCGGAGTCACCTAGTGCAG”, the binding signal was 8750 fluorescence intensity (a.u.).

As to “TGCGTGTTGTGTGTGTGGGTGATCTTTGGCGCGCCTCGTCCGGAGTCACCTAGTGCAG”, the binding signal was 8120 fluorescence intensity (a.u.). To “ATTCGTGCTCAGTTGTTTCTTTTCCAACTCCGGCGTCCTCCGGAGTCACCTAGTGCAG” belongs 8150 fluorescence intensity (a.u.).

“TCGCCATCGATCGATCGTCTCAACCTCAACCACATTATTGCGGAGTCACCTAGTGCAG”: the binding signal is 8550 fluorescence intensity (a.u.). Consider “AGTGTCTGACACTACTTAAGAAACCATAGCAGTGCTAAAGCGGAGTCACCTAGTGCAG”, for which the binding signal is 31200 fluorescence intensity (a.u.).

With “GCTTCCTTGTCCGATTTGGTGGTTGATTCGTGTTTTTGCTCGGAGTCACCTAGTGCAG”, the binding signal was 9300 fluorescence intensity (a.u.).

In the case of “GTGTGGGTGGCAGGGTGTGTTGAGGAGGTGCCCGCGTTGCCGGAGTCACCTAGTGCAG”, the binding signal is 10300 fluorescence intensity (a.u.). The figure for “CGAGACCGACTGATGCTACAACTTCTGTCCTTGCTCCGGCCGGAGTCACCTAGTGCAG” is 8620 fluorescence intensity (a.u.); for “GGGGCGCCGGGAAGGAGGGCGCTGTGTGGGAGGGAGGGAGCGGAGTCACCTAGTGCAG” it is 17100 fluorescence intensity (a.u.); for “ACAGCTCTGCTCAACCTTGCCATCTCGATCAATCGATCCTCGGAGTCACCTAGTGCAG” it is 11400 fluorescence intensity (a.u.). To “GAATTGATCTCATGCATGCCAACCCTTCTAGCAATCTATCCGGAGTCACCTAGTGCAG” belongs 9310 fluorescence intensity (a.u.); to “TAAGTTGTTTGACTTTTTTTCTAGTCAAACTTGTCTGAGTCGGAGTCACCTAGTGCAG”, 17000 fluorescence intensity (a.u.). The figure for “GTTGTTGACTTTTTAAAATTTGTTTGACCATTCATCTTATCGGAGTCACCTAGTGCAG” is 23100 fluorescence intensity (a.u.); for “TTCTTTTTATATTTTCTTTTGTTGGTTTTTTTCGTCTCAACGGAGTCACCTAGTGCAG” it is 13200 fluorescence intensity (a.u.); for “AGGTCATCGCAGGGCTCCTCTCCATCGCAGCCGCTCCAGCCGGAGTCACCTAGTGCAG” it is 8910 fluorescence intensity (a.u.). Regarding “TCGCGCGTGTCACTGGGTTTGGGTTGGGTCTCTCTCTCTCCGGAGTCACCTAGTGCAG”, the binding signal was 18400 fluorescence intensity (a.u.). The figure for “GTTAACTTTTGGTAGTTGCAGGGGTTCTATAGGTGGGCAGCGGAGTCACCTAGTGCAG” is 8640 fluorescence intensity (a.u.); for “ATCTGTTCGTGGGTTGCTTGCTCAGTCGACCAATCGTTGACGGAGTCACCTAGTGCAG” it is 19200 fluorescence intensity (a.u.). For “ACGTGGAGTCACGTGACTGGGCCGTGCCACTTTTTTTTATCGGAGTCACCTAGTGCAG”, the binding signal is 9360 fluorescence intensity (a.u.). The figure for “CTAAAAGTCAATCCACGCCACCATCGATCTCTCTATCCAACGGAGTCACCTAGTGCAG” is 9440 fluorescence intensity (a.u.); for “AACCACCACAAGCCGTTAACCCCGTTGTTTACCTCCTCCTCGGAGTCACCTAGTGCAG” it is 8190 fluorescence intensity (a.u.).

As for “TCTCTCTCTCTCCTTCGGCTCATTCGTCACTGTTCCACCGCGGAGTCACCTAGTGCAG”, the binding signal is 11300 fluorescence intensity (a.u.).

As to “GATAACATGTTGTAGTCTTCCAGGGGTGGGTGTTAGCTGTCGGAGTCACCTAGTGCAG”, the binding signal is 16700 fluorescence intensity (a.u.).

Regarding “TCGTGCGTGCGTGAGGGAGGTCGTGGTGGTGGTGGTGGTGCGGAGTCACCTAGTGCAG”, the binding signal is 9020 fluorescence intensity (a.u.). With “ATATACATGTGATAGCTTCGTCTCAAGATACATTGTCCTACGGAGTCACCTAGTGCAG”, the binding signal is 9500 fluorescence intensity (a.u.). The figure for “TTTGCACACGGGTGACTCGTCTCTTTGTACTCACTCTCTCCGGAGTCACCTAGTGCAG” is 9840 fluorescence intensity (a.u.); for “TATATATATATATATATATATATATCTGATGCTCTCTTGCCGGAGTCACCTAGTGCAG” it is 31700 fluorescence intensity (a.u.). For the sequence “CGACTACTCGGCCGGCCACCTGCGCCGTCTCTACCCCGAGCGGAGTCACCTAGTGCAG”, the binding signal was 9320 fluorescence intensity (a.u.). The figure for “TTCCCACCGCTGCCGCTCGTCCCGTCTCACCGATCCCTCCCGGAGTCACCTAGTGCAG” is 10300 fluorescence intensity (a.u.); for “TTCTCTTTTTCTTTTTATTTTTTCGTTCTCGTCGCCGCCGCGGAGTCACCTAGTGCAG” it is 8330 fluorescence intensity (a.u.).

As to “CGTCCAACTTTGATCGTCCGTTTTATTTGAATTTTTTTATCGGAGTCACCTAGTGCAG”, the binding signal was 11200 fluorescence intensity (a.u.).

As for “AAAAAATACTATCTATGTACCCCTCCGTTTCTTTTTATTTCGGAGTCACCTAGTGCAG”, the binding signal was 8890 fluorescence intensity (a.u.).

Turning to “TATATACTTTCATGGGTCTATATTTATATGTATGTATACACGGAGTCACCTAGTGCAG”, the binding signal was 8690 fluorescence intensity (a.u.).

With “TACCTCATTCCCTAAATGTTTGACGCCGTTGACTTTTTTACGGAGTCACCTAGTGCAG”, the binding signal is 17500 fluorescence intensity (a.u.). As for “ACCTATCTTTCTCTATTTTTTATTTTTTTAGCGAAACACACGGAGTCACCTAGTGCAG”, the binding signal is 9780 fluorescence intensity (a.u.). Take “GGGTGGAGGAGGTGGGGAGGCCGGCGAGACTCATGTGCGGCGGAGTCACCTAGTGCAG”: the binding signal was 13100 fluorescence intensity (a.u.). Take “TTTCTTTCTTTCTTTCTTGGGATCTTTTCCTTCTTTTTTTCGGAGTCACCTAGTGCAG”: the binding signal was 12600 fluorescence intensity (a.u.). To “ATTGCAGCCTTCGCCTCCTTTCCTTCAGGTACACATATTGCGGAGTCACCTAGTGCAG” belongs 9850 fluorescence intensity (a.u.); to “TGTTCGCGTCCATCGTTGACTTTTTCAACGCCATGCACGCCGGAGTCACCTAGTGCAG”, 30900 fluorescence intensity (a.u.); to “ATGGGTGGAGGAGTGGGAGGGGATTAAATATCGGCGGAGGCGGAGTCACCTAGTGCAG”, 9240 fluorescence intensity (a.u.). Regarding “CCTTGGGTGGGTACGGATTGGATTAGGGAGGGGAGCACAACGGAGTCACCTAGTGCAG”, the binding signal is 17600 fluorescence intensity (a.u.). As for “GGCGGCATCTCGCTCTACCGCGGGTGGGGCTTCGACTCCGCGGAGTCACCTAGTGCAG”, the binding signal is 12100 fluorescence intensity (a.u.).

For the sequence “ATGCGGATCTGAGTGGTGGTGGTGGTGGACTGGTGGTTGCCGGAGTCACCTAGTGCAG”, the binding signal is 11000 fluorescence intensity (a.u.).
